Vc quorum ag: quorum light induction in luxS cqsA deficient V. cholerae | V. cholerae BH1578 lux reporter, luminescence, 6 h | activation, % at 18.7 µM | 350,000 tested, 0.16% active; in the data active = activation mostly above about 9.7%, no sharp cut-off
CCHFV vOTU inh: CCHFV vOTU protease inhibition; Pep-AMC fluorescence; inhibition, % at 11.5 µM; 370,000 tested, 0.55% active; AID 651958; in the data active = inhibition above about 30%; note: 0% = vehicle wells with enzyme and 100% = no enzyme wells
PrPC surface inh: reduces human prion protein on the cell surface; P04156; cell surface PrPC, TR-FRET read-out; inhibition, % at 13.8 µM; 370,000 tested, 0.43% active; in the data active = inhibition above about 24%; note: 0% = median of the test wells and 100% = reference compound wells
Yp Topo-I inh: blocks Yersinia pestis topoisomerase I activity. 360,000 tested, 0.064% active. Y. pestis Topo-I cleavage product accumulation, plate reader. AID 504884. activity, % at 10 µM; in the data active = activity above about 50%, passing the limit was not always enough
PrPC TRFRET cf: cell surface PrPC inhibition, TR-FRET confirmation; 1,500 tested, 65% active; shares compounds with PrPC surface inh; AID 743200; cell surface PrPC level; inhibition, % at 13.8 µM; in the data active = inhibition above about 25%
LD9 cytotox: LD9 cell cytotoxicity, PrPc inhibitor counter-screen. shares compounds with PrPC surface inh. LD9 cells cytotoxicity, luminescence viability. inhibition, % at 13.8 µM. 1,500 tested, 29% active. AID 743201; in the data active = inhibition above about 9.5%
Starred values were filed as active, the others as inactive. Shown are actives, neighbours in structure and some others; about 1.1% of the full set was active somewhere.

`COc1ccc(C(=O)N2CCN(C3CCC(c4ccccc4)CC3)CC2)cc1OC` (stereo not drawn) gave Vc quorum ag 0, CCHFV vOTU inh 10, PrPC surface inh 6 and Yp Topo-I inh 27.
Screening Cc1nn(C)cc1CN(C)C(=O)c1cc(-c2ccccc2)nc2ccc(Br)cc12 returned Vc quorum ag -4, CCHFV vOTU inh 21, PrPC surface inh 68*, Yp Topo-I inh 23, PrPC TRFRET cf 81* and LD9 cytotox 6.
Screening O=C(CSc1nc2ccccc2c(=O)[nH]1)NC1CCCCC1 returned PrPC surface inh 14.
c1ccc(-c2cc3c(-n4cccc4)ncnc3o2)cc1 was read as Vc quorum ag inactive, CCHFV vOTU inh 8, PrPC surface inh -2 and Yp Topo-I inh 6.
For COc1cccc2sc(Nc3nnc(-c4ccc(F)cc4)o3)nc12 the results were Vc quorum ag 0, CCHFV vOTU inh 6, PrPC surface inh 27*, Yp Topo-I inh 35, PrPC TRFRET cf 33* and LD9 cytotox -3.
Screening CCCCC[C@H]1CCCCC[C@@H](O)C[C@@H](O)[C@@H](O)/C=C/C(=O)O1 returned CCHFV vOTU inh 9 and PrPC surface inh -5.
For O=C(Nc1nnc(CC(c2ccccc2)c2ccccc2)s1)c1ccco1 the results were Vc quorum ag 0, CCHFV vOTU inh 1, PrPC surface inh 40*, Yp Topo-I inh -2, PrPC TRFRET cf 42* and LD9 cytotox -7.
Screening CCCn1c(SCC(=O)NC(C)c2ccccc2)n[nH]c1=O (stereo not drawn) returned Vc quorum ag 0, CCHFV vOTU inh -11, PrPC surface inh -2 and Yp Topo-I inh 6.
For CC(C)(C)C(=O)Nc1ccc(Sc2ccc([N+](=O)[O-])cc2)cc1 the results were Vc quorum ag 0, CCHFV vOTU inh 5, PrPC surface inh 0 and Yp Topo-I inh -9.
Screening Cc1ccc(C(=O)NCc2ccncc2)cc1S(=O)(=O)Nc1cccc(C)c1C returned Vc quorum ag 0, CCHFV vOTU inh 19, PrPC surface inh 24*, Yp Topo-I inh 3, PrPC TRFRET cf 32* and LD9 cytotox -3.
CCC1(C)NC(C(=O)O)Cc2c1[nH]c1ccccc21 (stereo not drawn) was read as Vc quorum ag inactive, CCHFV vOTU inh 7, PrPC surface inh -6 and Yp Topo-I inh -2.
Cc1cccc[n+]1C1C(c2ccc([N+](=O)[O-])cc2)C(C#N)=C(C(=C=[N-])C#N)NC1(O)C1CC1 (stereo not drawn) was read as Vc quorum ag 0, CCHFV vOTU inh 6, PrPC surface inh 39*, Yp Topo-I inh 1, PrPC TRFRET cf -4 and LD9 cytotox 2.
COC(=O)c1c(-c2ccccc2)csc1NC(=O)c1ccco1 was read as Vc quorum ag 0, CCHFV vOTU inh -2, PrPC surface inh 3 and Yp Topo-I inh 5.
`COc1ccc(CNC(=O)CSC(=S)N2CCCC2)cc1` gave Vc quorum ag -1, CCHFV vOTU inh 2, PrPC surface inh -4 and Yp Topo-I inh 4.
Screening Cc1ccccc1NC(=O)Nc1ccc(C(F)(F)F)cc1 returned Vc quorum ag inactive, CCHFV vOTU inh 13, PrPC surface inh 30*, Yp Topo-I inh -7, PrPC TRFRET cf 17 and LD9 cytotox 9.
CC(C)CC(=O)Nc1ccc(-c2nnn(CC(=O)NCc3ccco3)n2)cc1 was read as Vc quorum ag 0, CCHFV vOTU inh 2, PrPC surface inh -3 and Yp Topo-I inh 7.
Screening COc1c(F)cc2[nH]c3c(c2c1F)CCNC3=O returned Vc quorum ag inactive, CCHFV vOTU inh -9, PrPC surface inh 30*, Yp Topo-I inh 6, PrPC TRFRET cf 6 and LD9 cytotox -5.
Cc1cc(OC(C)C(=O)NNC(=O)Nc2ccc(F)cc2F)cc(C)c1Cl (stereo not drawn) was read as Vc quorum ag 1, CCHFV vOTU inh 16, PrPC surface inh 9 and Yp Topo-I inh 6.
Screening O=[N+]([O-])c1ccc(C2Nc3cccc4cccc(c34)N2)cc1 returned Vc quorum ag 0, CCHFV vOTU inh 0, PrPC surface inh -4 and Yp Topo-I inh -37.
For Cc1ccc(C(=O)Nc2ncc(Cc3ccccc3)s2)o1 the results were Vc quorum ag inactive, CCHFV vOTU inh 13, PrPC surface inh 27*, Yp Topo-I inh -4, PrPC TRFRET cf 26* and LD9 cytotox 3.

Source: PubChem (several laboratories)
